# Experimental data reported in PubChem BioAssay (NCATS).
# Records with an inconclusive call do not appear. Entries that show only a call come without a potency. The source made the active and inactive calls. Calls follow the shape of the dose curve; as a rule, active = well fitted cell-killing curve with a large enough effect; inconclusive = small, poorly fitted or top-dose-only effect; inactive = flat fitted curve, though single readings scatter.
# Assay: Cell Viability - LYMP1-002 - Assay at 40 hr (AID 994); also: nearly all actives have a fitted effect of over 60% in size
# Details: LYMP1-002 lymphoblastoid cell viability; series mostly up to 92.2 µM
# Text: NIH Chemical Genomics Center [NCGC]
# NIH Molecular Libraries Screening Centers Network [MLSCN]
# National Institutes of Environmental Health Sciences [NIEHS]
# National Toxicology Program [NTP]
# We have developed a 1536-well cell-based assay for quantitative high throughput screening (qHTS) against a number of cell lines to determine in vitro cytotoxicity of small molecules. This particular assay uses a human lymphoblastoid cell line (LYMP1-002) purchased from Coriell Institute for Medical Research.
# NCGC Assay Protocol Summary:
# The CellTiter-Glo luminescent cell viability assay (Promega) is a homogeneous method to measure the number of viable cells in culture. The end point readout of this assay is based on quantitation of intracellular ATP, an indicator of metabolic activity, using the luciferase reaction. Luciferase catalyzes the oxidation of beetle Luciferin to oxyluciferin and light in the presence of ATP. The luminescent signal is proportional to amount of ATP present.
# Using the CellTiter-Glo luminescent cell viability assay, the amount of cellular ATP was measured in the lymphoblastoid cell line with complete culture medium following compound treatment for 40 hours. The assay was performed in opaque white Kalypsys 1536-well plates. In the screen, tetraoctylammonium bromide was used as positive control. Library compounds were measured for their ability to cause acute toxicity in the cell line, as reflected by a decrease in intracellular ATP levels, in a concentration-dependent manner. […] AC50 values were determined from concentration-response data modeled with the standard Hill equation.
# qHTS protocol for CellTiter Glo lymphoblastoid cellular assay
# [Step] [Parameter] [Value] [Description]
# 1. Reagent; 5 uL; 2500 lymphoblastoid cells/well
# 2. Time; 5 hr; 37 C incubation
# 4. Controls; 23 nL; Tetraoctylammonium bromide 6.4pM to 92 uM
# 5. Time; 40 hr; 37 C incubation
# 6. Reagent; 5 uL; CellTiter Glo reagent
# 7. Time; 30 min; Room Temperature
# 8. Detection; Luminescence; Viewlux plate reader
# Keywords: cell viability, cytotoxicity, lymphoblastoid cell line, luminescence, NTPHTS, NTPHTS_NCGC, NIEHS, DSSTox, MLSMR, MLSCN, NIH Roadmap, qHTS, NCGC
# Potency is read from the fitted curve at half-maximal effect.
row,Structure (SMILES),Potency
1,CCOP(=S)(OCC)SCSC(C)(C)C,inactive
2,c1ccc(OP(Oc2ccccc2)Oc2ccccc2)cc1,inactive
3,C=C(C)C(=O)OCC1CO1 (stereo not given),inactive
4,ClC1=C(Cl)C2(Cl)C3C(Cl)C=CC3C1(Cl)C2(Cl)Cl (stereo not given),inactive
5,Brc1ccccc1,inactive
6,CN=C=S,inactive
7,C=CCc1ccc(OC)cc1,inactive
8,C=CCOC(C)=O,inactive
9,C/C=C/c1ccc2c(c1)OCO2,inactive
10,O=[N+]([O-])c1cccc2ccccc12,inactive
11,Cc1ccc([N+](=O)[O-])cc1C,inactive
12,C=C(C)C#N,inactive
13,N#CCCCl,inactive
14,O=C=NC1CCCCC1,inactive
15,O=C1C(Cl)=C(Cl)C(=O)C(Cl)=C1Cl,39.8 µM (active)
16,C[C@]12CC[C@H]3[C@@H](CCC4=CC(=O)CC[C@@]43C)[C@@H]1CC[C@@H]2O,inactive
17,CC(O)CCl (stereo not given),inactive
18,CCOc1ccc(N)cc1,inactive
19,CCOP(=S)(OCC)Oc1ccc([N+](=O)[O-])cc1,inactive
20,CC(C)(OO)c1ccccc1,inactive

row,Structure (SMILES),Potency
1,COC(=O)NC(=S)Nc1ccccc1NC(=S)NC(=O)OC,inactive
2,OCC(Br)CBr (stereo not given),inactive
3,BrCCBr,inactive
4,C=CC(=C)C,inactive
5,COC1=CC(=O)O[C@@H](/C=C/c2ccc3c(c2)OCO3)C1,inactive
6,CCSC(=O)Cl,inactive
7,COc1ccc(C=O)cc1OC,inactive
8,O=NN(c1ccccc1)c1ccccc1,inactive
9,Oc1ccc(Cl)cc1Cl,inactive
10,Cc1cccc([N+](=O)[O-])c1,inactive
11,C=C(Cl)Cl,inactive
12,C[N+](C)(C)Cc1ccccc1,inactive
13,CCNc1nc(Cl)nc(NC(C)C)n1,inactive
14,ClC(Cl)(Cl)c1ccccc1,inactive
15,ClC1=C(Cl)C2(Cl)C3C4C=CC(C4)C3C1(Cl)C2(Cl)Cl (stereo not given),inactive
16,Cc1ccccc1N,inactive
17,CC(C)(c1ccccc1)c1ccc(O)cc1,inactive
18,NC(=S)Nc1ccccc1,inactive
19,c1ccc2c(c1)CCCC2,inactive
20,Clc1ccc2ccccc2c1,inactive
